Data from the supplement of paper PMC10849652.
Targets with a hit are over-represented here; the source holds about 7,900 in all. About 0.6% of all pairs of compound and target were hits.

What was measured:
Assay in all cases: log2 fold change, soluble protein after heating vs DMSO (PISA); higher = thermal stabilisation; K562 cells, 10 uM, 30 min; active = over 0.2 and 3.5 SD of the protein, either way, in both replicates (recomputed)
[1] = compound: C1=CC=C(C=C1)[C@H](COC2=CC3=C(C=C2)NC(=O)N3)NC(=O)C4=CC=CN(C4=O)CC5=CC(=C(C=C5)F)F
Summary of the method: (§1)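 K562 cells at 2×10^6 cells/mL were exposed to 10 μM compound for 30 min, then aliquots were heated for 3 min across 48°C-58°C, pooled, and extracted in PBS containing 0.5% NP-40 at 4°C. The supernatant after 21,000xg for 90 min was taken as soluble protein and measured by TMTpro 16plex LC-MS/MS with channel sums equalised. Thermal stability is reported relative to control samples, with values from duplicates. Fold changes are given on a log2 scale.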

[2] = compound: CC1=C(SC2=C1C(=N[C@H](C3=NN=C(N32)C)CC(=O)N)C4=CC=C(C=C4)Cl)C
Summary of the method: as §1

[3] = compound: CC1=C2C(=CC=C1)N=C(N(C2=O)C3=CC=CC=C3C)CN4C=NC5=C(N=CN=C54)N
Summary of the method: as §1

[4] = compound: Cc1sc2c(c1C)C(c1ccc(Cl)cc1)=N[C@@H](CC(=O)OC(C)(C)C)c1nnc(C)n1-2
Summary of the method: as §1

[5] = compound: c1ccc([C@@H]2C[C@H]2NC2CCNCC2)cc1
Summary of the method: as §1

Measured: log2 fold change

TLK1 (UniProt Q9UKI8)
inactive: [1] 0.007 | [2] 0.036 | [3] 0.036 | [4] -0.036 | [5] 0.018

SLC27A4 (UniProt Q6P1M0)
inactive: [1] -0.018 | [2] 0.095 | [3] 0.037 | [4] -0.027 | [5] -0.019

SPAST (UniProt Q9UBP0)
inactive: [1] -0.057 | [2] 0.026 | [3] 0.117 | [4] -0.016 | [5] -0.085

SLC35B1 isoform 2 (UniProt P78383)
inactive: [1] -0.166 | [2] -0.233 | [3] 0.146 | [4] -0.215 | [5] 0.027

TBRG4 (UniProt Q969Z0)
inactive: [1] -0.106 | [2] 0.022 | [3] 0.077 | [4] -0.049 | [5] -0.017

TIMM10B (UniProt Q9Y5J6)
inactive: [1] -0.018 | [2] 0.18 | [3] 0.058 | [4] 0.066 | [5] -0.026

SMIM20 isoform 2 (UniProt Q8N5G0)
inactive: [1] 0.019 | [2] -0.034 | [3] 0.081 | [4] -0.125 | [5] -0.1

SRSF6 (UniProt Q13247)
inactive: [1] -0.071 | [2] -0.453 | [3] -0.109 | [4] 0.217 | [5] 0.015

TAX1BP1 (UniProt Q86VP1)
inactive: [1] -0.008 | [2] 0.09 | [3] 0.042 | [4] 0.029 | [5] -0.007

STK4 (UniProt Q13043)
inactive: [1] -0.008 | [2] 0.088 | [3] 0.057 | [4] 0.005 | [5] -0.001

SLC38A9 (UniProt Q8NBW4)
inactive: [1] 0.053 | [2] -0.019 | [3] 0.065 | [4] -0.014 | [5] 0.042

SREBF1 isoform 4 (UniProt P36956)
inactive: [1] 0.026

TK1 (UniProt K7ERV3)
inactive: [1] 0.038 | [2] 0.091 | [3] 0.083 | [4] 0.029 | [5] 0.015

SLC25A4 (UniProt P12235)
Sequence of UniProt P12235 (P12235 whole entry, looked up): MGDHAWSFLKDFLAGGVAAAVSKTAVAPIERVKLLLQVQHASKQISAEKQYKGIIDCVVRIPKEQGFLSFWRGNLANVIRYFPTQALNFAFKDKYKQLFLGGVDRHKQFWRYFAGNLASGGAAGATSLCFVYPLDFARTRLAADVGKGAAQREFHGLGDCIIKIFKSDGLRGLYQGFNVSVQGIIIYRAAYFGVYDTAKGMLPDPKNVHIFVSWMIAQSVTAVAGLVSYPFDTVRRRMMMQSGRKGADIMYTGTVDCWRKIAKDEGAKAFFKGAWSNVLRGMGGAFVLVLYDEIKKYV
inactive: [1] -0.001 | [2] -0.034 | [3] 0.062 | [4] -0.049 | [5] 0.05

SMG1 (UniProt Q96Q15)
inactive: [1] -0.104 | [2] 0.003 | [3] -0.004 | [4] 0.02 | [5] -0.071

SLC30A10 (UniProt Q6XR72)
inactive: [1] 0.066 | [2] -0.005 | [3] 0.113 | [4] -0.003 | [5] 0.059

SPART (UniProt Q8N0X7)
Sequence of UniProt Q8N0X7 (Q8N0X7 whole entry, looked up): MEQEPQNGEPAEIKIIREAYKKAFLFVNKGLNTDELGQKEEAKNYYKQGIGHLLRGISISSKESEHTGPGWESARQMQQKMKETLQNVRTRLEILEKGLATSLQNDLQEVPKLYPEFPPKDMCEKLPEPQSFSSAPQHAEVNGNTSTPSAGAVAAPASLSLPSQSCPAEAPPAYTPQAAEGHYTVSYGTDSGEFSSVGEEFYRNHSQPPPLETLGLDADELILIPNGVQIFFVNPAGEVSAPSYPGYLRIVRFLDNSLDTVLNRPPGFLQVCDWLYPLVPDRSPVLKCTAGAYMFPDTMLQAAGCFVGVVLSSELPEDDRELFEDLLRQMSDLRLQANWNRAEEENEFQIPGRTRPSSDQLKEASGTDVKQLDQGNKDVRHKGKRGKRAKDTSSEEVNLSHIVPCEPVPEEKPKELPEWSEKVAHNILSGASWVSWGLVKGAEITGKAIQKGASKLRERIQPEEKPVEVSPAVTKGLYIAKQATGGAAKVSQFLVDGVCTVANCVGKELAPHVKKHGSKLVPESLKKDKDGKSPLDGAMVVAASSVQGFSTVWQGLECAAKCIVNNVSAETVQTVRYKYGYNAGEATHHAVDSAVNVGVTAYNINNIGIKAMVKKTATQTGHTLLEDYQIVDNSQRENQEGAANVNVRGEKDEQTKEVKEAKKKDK
inactive: [1] -0.028 | [2] 0.043 | [3] 0.065 | [4] 0.018 | [5] -0.002

SYF2 (UniProt O95926)
inactive: [1] 0.032 | [2] 0.029 | [3] -0.077 | [4] 0.145 | [5] 0.065

SNRPB2 (UniProt P08579)
inactive: [1] 0.083 | [2] 0.002 | [3] -0.044 | [4] 0.07 | [5] 0.02

SPECC1 (UniProt Q5M775)
inactive: [1] -0.017 | [2] -0.087 | [3] 0.105 | [4] -0.012 | [5] 0.037

SURF1 (UniProt Q15526)
Sequence of UniProt Q15526 (Q15526 whole entry, looked up): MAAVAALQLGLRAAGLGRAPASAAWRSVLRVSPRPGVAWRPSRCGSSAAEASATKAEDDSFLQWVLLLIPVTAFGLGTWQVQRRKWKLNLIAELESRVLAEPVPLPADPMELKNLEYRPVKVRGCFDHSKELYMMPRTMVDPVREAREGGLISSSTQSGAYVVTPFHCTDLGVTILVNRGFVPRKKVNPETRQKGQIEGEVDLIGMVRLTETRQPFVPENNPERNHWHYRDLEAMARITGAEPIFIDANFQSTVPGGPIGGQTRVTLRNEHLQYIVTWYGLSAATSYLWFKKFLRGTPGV
inactive: [1] -0.015 | [2] -0.018 | [3] 0.15 | [4] -0.101 | [5] 0.063

SRRM2 (UniProt Q9UQ35)
inactive: [1] -0.005 | [2] -0.015 | [3] 0 | [4] 0.05 | [5] 0.037

SREK1 isoform 2 (UniProt Q8WXA9)
inactive: [1] 0.05 | [2] -0.06 | [3] -0.039 | [4] -0.037 | [5] 0.026

SNRPD3 (UniProt P62318)
inactive: [1] 0.035 | [2] -0.029 | [3] 0 | [4] 0.106 | [5] 0.036

TFRC (UniProt P02786)
inactive: [1] 0.058 | [2] 0.032 | [3] 0.008 | [4] 0.011 | [5] 0.021

STK17B (UniProt O94768)
inactive: [1] 0.043

SMARCAD1 isoform 2 (UniProt Q9H4L7)
inactive: [1] -0.029 | [2] 0.071 | [3] 0.214 | [4] -0.129 | [5] 0.004

TMBIM1 (UniProt Q969X1)
Sequence of UniProt Q969X1 (Q969X1 whole entry, looked up): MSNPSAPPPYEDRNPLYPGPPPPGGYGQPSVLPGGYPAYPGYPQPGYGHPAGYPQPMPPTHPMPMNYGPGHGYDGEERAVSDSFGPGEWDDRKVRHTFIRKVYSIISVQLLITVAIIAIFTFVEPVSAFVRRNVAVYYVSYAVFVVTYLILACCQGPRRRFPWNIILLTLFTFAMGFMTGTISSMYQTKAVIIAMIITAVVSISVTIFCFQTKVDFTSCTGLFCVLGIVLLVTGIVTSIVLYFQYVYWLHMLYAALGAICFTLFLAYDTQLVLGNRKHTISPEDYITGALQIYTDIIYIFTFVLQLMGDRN
inactive: [1] 0.024 | [2] 0.206 | [3] 0.242 | [4] -0.005 | [5] 0.193

SUPT16H (UniProt Q9Y5B9)
inactive: [1] -0.238 | [2] 0.023 | [3] 0.279 | [4] -0.106 | [5] -0.006

SUOX (UniProt P51687)
inactive: [1] 0.01 | [2] 0 | [3] 0.096 | [4] -0.011 | [5] -0.021

TCOF1 isoform 4 (UniProt Q13428)
inactive: [1] 0.016 | [2] 0.006 | [3] 0.018 | [4] 0.033 | [5] 0.042

ST3GAL2 (UniProt Q16842)
inactive: [1] 0.083 | [2] 0.006 | [3] 0.011 | [4] 0.005 | [5] 0.007

SULT1A1 (UniProt P50225)
Sequence of UniProt P50225 (P50225 whole entry, looked up): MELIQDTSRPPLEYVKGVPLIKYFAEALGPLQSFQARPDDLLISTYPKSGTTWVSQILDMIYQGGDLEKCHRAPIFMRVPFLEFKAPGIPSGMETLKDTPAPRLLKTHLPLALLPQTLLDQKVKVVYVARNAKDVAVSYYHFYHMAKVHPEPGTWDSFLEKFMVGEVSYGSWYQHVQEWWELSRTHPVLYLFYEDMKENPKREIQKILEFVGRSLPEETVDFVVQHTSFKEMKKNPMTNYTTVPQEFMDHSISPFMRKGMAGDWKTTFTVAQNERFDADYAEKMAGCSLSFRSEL
inactive: [1] -0.083 | [2] 0.064 | [3] -0.021 | [4] -0.06 | [5] -0.066

SYNE1 (UniProt Q8NF91)
inactive: [1] -0.009 | [2] 0.24 | [3] 0.223 | [4] -0.018 | [5] -0.052

SLC29A3 (UniProt Q9BZD2)
inactive: [1] 0.036 | [2] 0.033 | [3] 0.044 | [4] -0.352 | [5] 0.139

TK1 (UniProt P04183)
inactive: [1] 0.002 | [2] -0.008 | [3] -0.011 | [4] -0.019 | [5] 0.008

TBC1D15 isoform 3 (UniProt Q8TC07)
inactive: [1] -0.072 | [2] 0.013 | [3] 0.045 | [4] 0.005 | [5] -0.019

TBCD (UniProt Q9BTW9)
inactive: [1] -0.028 | [2] 0.03 | [3] 0.101 | [4] -0.004 | [5] -0.03

SRP72 (UniProt O76094)
inactive: [1] -0.068 | [2] -0.016 | [3] 0.047 | [4] 0.097 | [5] -0.016

STAT3 (UniProt P40763)
Sequence of UniProt P40763 (P40763 whole entry, looked up): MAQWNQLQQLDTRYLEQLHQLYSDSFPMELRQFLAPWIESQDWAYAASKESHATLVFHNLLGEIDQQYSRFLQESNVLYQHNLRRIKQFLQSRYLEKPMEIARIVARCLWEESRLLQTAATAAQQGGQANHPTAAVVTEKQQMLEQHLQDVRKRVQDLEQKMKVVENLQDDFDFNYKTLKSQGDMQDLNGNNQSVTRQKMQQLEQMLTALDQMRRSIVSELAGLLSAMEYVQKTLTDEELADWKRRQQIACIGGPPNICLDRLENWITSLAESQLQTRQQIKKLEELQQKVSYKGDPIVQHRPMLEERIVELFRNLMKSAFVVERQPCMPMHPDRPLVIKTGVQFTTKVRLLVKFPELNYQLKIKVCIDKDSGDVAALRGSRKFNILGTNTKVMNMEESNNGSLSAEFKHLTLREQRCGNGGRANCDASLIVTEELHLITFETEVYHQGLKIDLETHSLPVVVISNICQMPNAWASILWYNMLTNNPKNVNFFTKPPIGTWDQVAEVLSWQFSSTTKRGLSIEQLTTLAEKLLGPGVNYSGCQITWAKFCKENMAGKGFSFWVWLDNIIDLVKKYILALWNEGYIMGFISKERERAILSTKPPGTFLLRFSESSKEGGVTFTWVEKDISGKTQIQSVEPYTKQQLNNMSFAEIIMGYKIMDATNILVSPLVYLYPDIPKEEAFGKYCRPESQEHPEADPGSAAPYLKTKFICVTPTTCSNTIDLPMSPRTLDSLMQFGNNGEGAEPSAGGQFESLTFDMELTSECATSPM
inactive: [1] -0.033 | [2] 0.034 | [3] 0.1 | [4] 0.024 | [5] -0.006

SRSF7 (UniProt Q16629)
inactive: [1] 0.136 | [2] -0.171 | [3] -0.093 | [4] 0.209 | [5] 0.055

SNX12 isoform 1 (UniProt Q9UMY4)
Sequence of UniProt Q9UMY4 (Q9UMY4 whole entry, looked up): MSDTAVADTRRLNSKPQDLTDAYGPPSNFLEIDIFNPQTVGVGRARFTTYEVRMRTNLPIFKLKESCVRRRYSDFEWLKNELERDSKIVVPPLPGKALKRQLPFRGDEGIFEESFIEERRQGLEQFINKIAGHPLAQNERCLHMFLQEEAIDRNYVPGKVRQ
inactive: [1] 0.016 | [2] -0.009 | [3] 0.095 | [4] 0.026 | [5] 0.02

SPAG9 isoform 4 (UniProt O60271)
Sequence of UniProt O60271 (O60271 whole entry, looked up): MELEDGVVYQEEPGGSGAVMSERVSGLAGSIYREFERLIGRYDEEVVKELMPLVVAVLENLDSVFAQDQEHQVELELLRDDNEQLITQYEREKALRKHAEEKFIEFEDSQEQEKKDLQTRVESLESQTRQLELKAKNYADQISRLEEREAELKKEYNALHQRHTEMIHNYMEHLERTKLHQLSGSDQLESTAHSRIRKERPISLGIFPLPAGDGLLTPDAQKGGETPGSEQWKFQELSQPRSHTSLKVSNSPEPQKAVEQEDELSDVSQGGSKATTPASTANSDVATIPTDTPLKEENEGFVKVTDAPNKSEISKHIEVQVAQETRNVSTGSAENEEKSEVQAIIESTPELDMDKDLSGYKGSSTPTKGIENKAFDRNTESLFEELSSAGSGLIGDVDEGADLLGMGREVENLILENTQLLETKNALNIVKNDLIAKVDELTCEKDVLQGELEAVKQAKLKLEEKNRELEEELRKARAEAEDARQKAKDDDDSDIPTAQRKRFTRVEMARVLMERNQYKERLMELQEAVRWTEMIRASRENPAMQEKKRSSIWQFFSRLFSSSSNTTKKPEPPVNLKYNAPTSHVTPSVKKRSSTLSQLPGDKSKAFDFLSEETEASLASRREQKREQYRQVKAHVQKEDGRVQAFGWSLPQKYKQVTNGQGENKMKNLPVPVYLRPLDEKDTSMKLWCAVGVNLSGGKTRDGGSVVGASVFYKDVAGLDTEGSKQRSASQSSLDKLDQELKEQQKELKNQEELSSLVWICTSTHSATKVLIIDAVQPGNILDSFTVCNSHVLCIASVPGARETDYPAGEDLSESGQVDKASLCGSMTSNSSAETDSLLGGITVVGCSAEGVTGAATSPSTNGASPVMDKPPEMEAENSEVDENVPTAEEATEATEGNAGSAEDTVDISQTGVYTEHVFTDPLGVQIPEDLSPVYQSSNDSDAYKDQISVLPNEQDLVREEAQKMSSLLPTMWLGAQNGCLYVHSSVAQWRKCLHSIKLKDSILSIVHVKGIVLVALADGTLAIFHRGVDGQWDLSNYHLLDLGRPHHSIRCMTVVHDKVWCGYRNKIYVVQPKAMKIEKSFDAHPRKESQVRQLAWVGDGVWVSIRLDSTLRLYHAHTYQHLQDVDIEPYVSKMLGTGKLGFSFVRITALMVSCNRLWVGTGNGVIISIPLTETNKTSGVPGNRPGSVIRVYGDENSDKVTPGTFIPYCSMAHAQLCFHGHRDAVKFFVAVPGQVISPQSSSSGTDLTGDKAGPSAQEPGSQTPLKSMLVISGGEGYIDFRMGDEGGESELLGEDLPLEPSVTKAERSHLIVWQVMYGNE
inactive: [1] 0.15 | [2] 0.006 | [3] -0.048 | [4] 0.028 | [5] 0.025

SPINDOC (UniProt Q9BUA3)
Sequence of UniProt Q9BUA3 (Q9BUA3 whole entry, looked up): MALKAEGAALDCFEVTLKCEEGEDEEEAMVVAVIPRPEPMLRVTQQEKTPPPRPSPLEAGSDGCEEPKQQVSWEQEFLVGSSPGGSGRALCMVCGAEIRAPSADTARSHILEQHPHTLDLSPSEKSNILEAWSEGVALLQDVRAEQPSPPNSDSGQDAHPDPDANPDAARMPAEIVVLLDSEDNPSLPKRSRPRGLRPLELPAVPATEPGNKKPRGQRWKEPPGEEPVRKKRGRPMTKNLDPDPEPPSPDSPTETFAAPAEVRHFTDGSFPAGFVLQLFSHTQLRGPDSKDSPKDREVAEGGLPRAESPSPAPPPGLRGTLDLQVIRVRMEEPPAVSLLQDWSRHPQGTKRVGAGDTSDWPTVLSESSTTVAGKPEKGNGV
inactive: [1] 0.03 | [2] 0.02 | [3] -0.066 | [4] 0.145 | [5] 0.041

TIMM10 (UniProt P62072)
inactive: [1] -0.013 | [2] -0.043 | [3] 0.042 | [4] -0.033 | [5] 0.022

SMPD4 isoform 4 (UniProt Q9NXE4)
inactive: [1] -0.094 | [2] 0.031 | [3] 0.043 | [4] -0.034 | [5] -0.104

SLC38A7 (UniProt Q9NVC3)
Sequence of UniProt Q9NVC3 (Q9NVC3 whole entry, looked up): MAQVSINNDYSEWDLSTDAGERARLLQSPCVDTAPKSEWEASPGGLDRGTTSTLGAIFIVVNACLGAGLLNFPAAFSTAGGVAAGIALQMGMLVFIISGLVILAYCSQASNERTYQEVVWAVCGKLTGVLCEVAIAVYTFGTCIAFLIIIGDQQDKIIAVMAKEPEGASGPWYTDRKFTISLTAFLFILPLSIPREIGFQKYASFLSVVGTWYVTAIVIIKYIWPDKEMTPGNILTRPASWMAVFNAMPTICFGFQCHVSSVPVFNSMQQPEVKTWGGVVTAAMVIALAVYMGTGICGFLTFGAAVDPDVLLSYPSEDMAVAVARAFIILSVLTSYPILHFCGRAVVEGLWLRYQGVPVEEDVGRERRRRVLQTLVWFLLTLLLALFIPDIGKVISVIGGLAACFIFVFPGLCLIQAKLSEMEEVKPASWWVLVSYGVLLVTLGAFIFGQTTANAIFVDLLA
inactive: [1] 0.021 | [2] -0.031 | [3] -0.004 | [4] -0.035 | [5] 0.117

SRXN1 (UniProt Q9BYN0)
inactive: [1] -0.02 | [2] 0.086 | [3] 0.117 | [4] -0.05 | [5] 0.086

SNW1 (UniProt Q13573)
inactive: [1] 0.03 | [2] 0.015 | [3] -0.036 | [4] 0.055 | [5] -0.035

SLC25A38 (UniProt Q96DW6)
inactive: [1] 0.014 | [2] 0.034 | [3] -0.035 | [4] -0.035 | [5] 0.014

TIMM29 (UniProt Q9BSF4)
inactive: [1] -0.034 | [2] 0.114 | [3] -0.026 | [4] -0.006 | [5] 0.031

SNX1 (UniProt Q13596)
inactive: [1] -0.019 | [2] 0.029 | [3] 0.038 | [4] -0.003 | [5] -0.07

TIMM21 (UniProt Q9BVV7)
inactive: [1] -0.02 | [2] 0.052 | [3] 0.024 | [4] 0.004 | [5] -0.048

SLC35A1 (UniProt P78382)
inactive: [1] -0.046 | [2] -0.108 | [3] 0.05 | [4] -0.07 | [5] 0.013
